Results reported in PubChem BioAssay (NCI).
The panel holds about 83,000 compounds, 20% with a hit somewhere; the sample as a whole holds those more often.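 Plates (96-well) were seeded with cells, treated with compound at one concentration, and incubated for 48 hours before percent growth was determined.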 Unmarked numbers belong to inactive results. Calls of active or inactive are those of the source. How the source made its calls: active means growth percent below 10; inactive means the rest.

These molecules were tested on MDA-MB-468 breast (assay: NCI-60 one-dose screen, 48 h (100 = growth as untreated, 0 = no growth, -100 = all killed)). Conditions: 10 µM unless noted.

SMILES | growth
O=[N+]([O-])c1cccc(-c2nc3sccn3c2-c2ccnc(NCCCNS(=O)(=O)c3cccc(F)c3)n2)c1 | -13.8% (active)
Cc1nc(N)nc(N[C@@H](C)c2nc3cccc(NCc4ccc(C(=O)NO)cc4)c3c(=O)n2-c2ccccc2)n1 | -5.1% (active)
C=C1CC2(OC1=O)C(=O)N(CCCCCCCCCCCCN1C(=O)C3(CC(=C)C(=O)O3)c3ccccc31)c1ccccc12 (configuration not stated) | 70.2%
Cc1cc2cc3ccc(N(C)C)cc3nc2cc1N | -56.8% (active)
CCCn1c(=O)[nH]c(N)c([C@H]2c3ccccc3Oc3[nH]c(=O)n(CCC)c(=O)c32)c1=O | 68.7%
Cc1cccc(C[C@H](NC(=O)Nc2ccc(Cl)cc2F)C(=O)N[C@@H]2C(=O)N3C[C@H](OC(=O)CCN(C)C)C[C@H]3C(=O)N3CCCC[C@H]3C(=O)N[C@@H](C)C(=O)N3C[C@H](C)C[C@H]3C(=O)O[C@H]2C)c1 | 9.39% (active)
CCN(CC)CCCOC(=O)Nc1ccccc1Cl | 107%
CCCCCCCCCCCCCCCCCCOP(=O)([O-])OC1CC[N+](C)(C)CC1 | 0% (active)
Cc1ccc(C(=O)/C=C/c2ccccc2)s1 | 89.7%
COc1ccc(C2=NNC(c3ccc(Oc4nc5c(c(=O)n(C)c(=O)n5C)n4C)c(OC)c3)C2)cc1 (configuration not stated) | 89.5%
CCOC(=O)/C=C/c1ccc(C(=O)OCC)[nH]1 | 53.5%
OC1CCN(CCCOc2c3ccc(Cl)cc3nc3c2oc2ccccc23)CC1 | -43.9% (active)
N#C/C(=C\c1ccc(Br)cc1)n1nnc2cccc(F)c21 | -0.554% (active)
O=C(O)Cc1ccccn1 | 101%
CCCCCCCCCCCCCCn1c2ccccc2c2c3c(c4c5cc(OC)ccc5oc4c21)C(=O)NC3=O | 106%
OCC1OC(O)C(O)C(O)C1O (configuration not stated) | 121%
CCNC(=O)Oc1ccc(/C(=C(/C)c2ccccc2)c2ccc(OCCN3CCCC3)cc2)cc1 | 80.3%
CC(/C=C/c1ccccc1)=N/NC(=O)c1ccncc1 | 98.8%
CCC(O)(C(c1ccccc1)c1ccccn1)C(c1ccccc1)c1ccccn1 (configuration not stated) | 114%
COc1ccc(S(=O)(=O)n2c3ccccc3n3ncc(-c4nnc(C)o4)c23)cc1 | -19.5% (active)
C=C1C(=O)O[C@H]2[C@H]1CC/C(C=Nc1c(N)cc(F)cc1Br)=C\CC[C@@]1(C)O[C@@H]21 | 44%
CC1C(=O)c2ccccc2CC1C(=O)O (configuration not stated) | 118%
COc1ccc(Cc2nc3cc(OC)c(OC)cc3c(=O)[nH]2)cc1 | 56%
COc1c([C@@H](CC(C)C)OC(C)=O)ccc2c1C(=O)OCc1cc(C)cc(O)c1O2 | 8.08% (active)
COc1ccc(OC)c(Nc2nnc(-c3ccc(Cl)cc3)o2)c1 | 74.2%
COc1ccc(NC(=O)Cn2cc(CN3C(=O)c4ccc([N+](=O)[O-])cc4C3=O)nn2)cc1 | 110%
O=C(/C=C/c1cccc2ccccc12)Nc1ncc(Cc2ccccc2)s1 | -14.4% (active)
